Shown are actives, neighbours in structure and some others; about 4.6% of the full set was active somewhere.
D1 potentiator: potentiators of human D1 dopamine receptor; HEK293 TREx D1 cells, calcium flux, dopamine EC20 potentiation; potentiation, % at 10 µM; AID 504651; hit rate 0.036% among 360,000; in the data active = potentiation above about 30%; note: 0% is about no effect
Target sequence (P21728 whole entry, looked up): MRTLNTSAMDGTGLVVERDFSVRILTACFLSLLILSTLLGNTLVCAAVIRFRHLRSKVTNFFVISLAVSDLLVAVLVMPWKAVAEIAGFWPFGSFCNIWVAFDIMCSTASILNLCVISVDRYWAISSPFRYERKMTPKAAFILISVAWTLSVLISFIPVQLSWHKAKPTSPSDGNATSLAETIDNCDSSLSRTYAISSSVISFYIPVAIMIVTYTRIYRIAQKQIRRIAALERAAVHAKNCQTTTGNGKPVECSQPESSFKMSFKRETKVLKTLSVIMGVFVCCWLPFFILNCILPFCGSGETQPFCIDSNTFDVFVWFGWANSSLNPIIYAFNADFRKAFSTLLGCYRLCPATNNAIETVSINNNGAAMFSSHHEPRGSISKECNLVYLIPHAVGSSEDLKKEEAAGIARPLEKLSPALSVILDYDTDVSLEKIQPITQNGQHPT
TRHR enhancer: allosteric enhancers of human TRH receptor | P34981 | TRHR cells, fluo-8 calcium fluorescence, EC20 TRH enhancement | enhancement, % at 2 µM | hit rate 0.66% among 360,000 | AID 493056; in the data active = enhancement above about 30%; note: 0% is about no effect
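Enhancer read-out: after compound pinning and an initial kinetic agonist-mode read, an EC20 of TRH (10 nM final) was injected and fluo-8 calcium signal (Ex 480/Em 530) followed at 1 s/cycle for 100 cycles in TRHR-expressing cells.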
D1 agonist: activates the human D1 dopamine receptor; P21728; HEK293 T-REx D1 cells, calcium flux, agonist mode; activation, % at 2 µM; hit rate 1% among 360,000; AID 504660; note: 0% is about no effect
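Tetracycline-induced HEK293 TREx D1 cells, force-coupled to calcium signalling, were dye-loaded with a no-wash calcium kit. Compound was pin-added after a 10 s baseline. Fluorescence was read kinetically at 1 cycle/s for 180 s, with calcium rises flagged as agonism.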
D1 antag: blocks dopamine activation of the human D1 receptor. activity change, negative = inhibition, % at 10 µM. hit rate 3.2% among 360,000. HEK293 TREx D1 cells, calcium flux, dopamine EC80; hits give low values. P21728. AID 504652; in the data active = activity change below about -30%; note: % is set by controls: 0 for no effect and ±100 for the full control effect
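After overnight tetracycline induction at 30 C, force-coupled D1 HEK293 cells took up a no-wash calcium dye at room temperature. Compounds were added and monitored 180 s, and the response to EC80 dopamine was then recorded.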
TRHR agonist: activates the human TRH receptor | hit rate 0.18% among 360,000 | AID 493084 | activation, % at 2 µM | TRHR cells, calcium flux fluo-8, FDSS agonist mode; note: 0% is about no effect
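TRHR-expressing cells loaded with fluo-8 calcium dye; 23 nL library compound pin-transferred, kinetic FDSS fluorescence (Ex 480/Em 530) recorded about 180 s for agonist-induced calcium release, before a 10 nM TRH EC20 addition for potentiator mode.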
Numbers without * were called inactive; . = no result given. Cut-off read from the data, not from the text of the source, unless noted: active = activation above about 30%; inactive = the rest.

SMILES	D1 potentiator	TRHR enhancer	D1 agonist	D1 antag	TRHR agonist
COc1ccc(CS(=O)(=O)/C(Cl)=C(/Cl)C(=O)Nc2ccc(OC)nc2)cc1	-8	-9	3	-22	1
Cc1cc(C)cc(C(=O)NC(=S)Nc2ccc(-c3cc4ccccc4oc3=O)cc2)c1	-10	1	0	-57*	0
O=C(Nc1cccc(Cl)c1)c1ccc(F)c(S(=O)(=O)NCc2ccc3c(c2)OCO3)c1	-5	2	3	-16	0
Cc1cc(=O)[nH]c(SCC(=O)Nc2cccc(C(F)(F)F)c2)n1	0	-2	2	-32*	0
O=C(CCc1nc(-c2cccs2)no1)Nc1ccc([N+](=O)[O-])cc1	-1	-2	14	-28	1
O=C(O)COc1ccccc1/C=N/NC(=O)CSc1nnc(SCc2ccc(Cl)cc2)s1	7	2	0	-3	0
COc1cc(NC(=O)C2CCN(S(=O)(=O)c3c(C)noc3/C=C/c3c(C)cc(C)cc3C)CC2)cc(OC)c1	-1	3	5	2	1
CSc1ccc(CCNC(=O)Cn2ncc3c(=O)oc4ccc(C)cc4c32)cc1	0	1	2	-3	0
COc1cc(/C=C/c2nc(C#N)c(N3CCCCCC3)o2)cc(OC)c1OC	-3	-1	1	-13	-1
CSc1ccc(CN(C)CC(=O)Nc2ccccc2Br)cc1	1	-1	3	-41*	1
CCCCCCCNC(=O)C1(CC2CC(c3ccccc3)=NO2)CCN(C(=O)c2ccccc2)CC1 (stereo unspecified)	-4	-8	6	-4	0
CC(C)CCn1c(N2CCCC2)nc2c1c(=O)[nH]c(=O)n2C	-5	-8	4	-38*	-1
CCOc1ccccc1CN1CCc2nc(N3CCN(c4ccccc4F)CC3)ncc2C1	1	-6	0	8	0
CCOC(=O)c1sc(NC(=O)c2ccc(C)s2)cc1C	-6	4	-1	25	0
CCOC(=O)c1ccc(NC(=O)Nc2ccc(Cl)cn2)cc1	2	2	0	-33*	0
CN1C[C@@H]2C(c3ccc(C(F)(F)F)cc3)C3(c4ccccc4)CC2(C3)[C@H]1c1ccccc1 (stereo partly specified)	3	0	6	24	0
CCCC(=O)NC(=S)Nc1ccc(S(=O)(=O)Nc2ccc(OCC)cc2)cc1	-8	13	27	7	3
Cc1ccc(/C=N\NC(=O)Cn2nnc3ccccc32)o1	-2	33*	2	16	0
Cc1cc(NC(=O)CSc2ccc(Cl)cc2)no1	-4	-3	3	3	-5
CNC(=O)N(O)C1N(/N=C/c2ccc(N(C)C)cc2)C(=S)SC1(C)C (stereo unspecified)	-4	-8	2	-13	0
COc1ccc2[nH]c(=O)c(CN(Cc3ccccc3)C(=S)NCC3CCCO3)cc2c1 (stereo unspecified)	8	35*	2	3	-1
O=C(O)c1nnn(-c2ccc([N+](=O)[O-])cc2)c1-c1ccccc1	-4	0	0	-42*	0
O=C(O)c1cc(N/N=C/c2ccncc2)ccc1Cl	-2	1	1	0	1
Cc1ccc(-c2nc3sc(CCNC(=O)c4ccc(Br)o4)c(C)n3n2)cc1	0	-1	1	.	0
COc1ccc(N=Nc2nc3ccc(Br)cc3n2C)cc1	1	4	343*	24	0
SMILES	D1 potentiator	TRHR enhancer	D1 agonist	D1 antag	TRHR agonist
CCOC(=O)c1cc(NC(=O)c2ccc(C)cc2)c(=O)n2c1oc1ccc(Cl)cc12	-2	3	6	2	1
CC1=NN(c2cccc([N+](=O)[O-])c2)C(=O)C1	-2	-6	43*	-10	1
Cc1cccc(Cc2cnc(NC(=O)c3ccc4c(c3)CC(c3ccccc3)OC4=O)s2)c1 (stereo unspecified)	0	8	1	0	0
COc1ccc(-c2noc(COc3cc(C)ccc3C)n2)cc1OC	-2	-18	47*	5	2
O=C(OCCN1CCN(C2=NS(=O)(=O)c3ccccc32)CC1)c1ccccc1F	-1	11	2	-32*	0
CCN(CC)CCN1C(=O)C(=O)/C(=C(/O)c2ccc(OC)cc2)C1c1ccco1 (stereo unspecified)	0	-5	2	-34*	0
COCCNC(=O)CN1C(=O)NC2(CCCCCC2)C1=O	-6	3	1	22	0
